Test results taken from PubChem BioAssay AID1159580 (chemical genetic matrix, 2015).
Values joined by “and” are separate entries in the source; they are usually repeats but may differ in a detail not shown here. Equal values may be shown once. Among all 5,500 compounds or so, about 2,000 (36%) were called active. About 18% were inconclusive and are not listed. Rule as the data show it: active = normalized growth mostly below about 0.91 (no sharp cut-off); inconclusive = no clear call, values can overlap the other calls; inactive = mostly above about 0.92. The list shows a part of the results.

Assay: chemical genetic growth profiling, strain panel (AID 1159580);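 also: tested at 20 µM; growth read once vehicle control cultures reached saturation at 30 °C; 1 = growth at the plate median or of vehicle wells; lower values mean less growth of the strain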
Conditions: S. cerevisiae deletion strains, growth OD

Measured: normalized growth

O=C(O)CC[N+](=O)[O-]
inactive: locus YAL013W, strain DEP1, stronger effect = lower value 0.991 and 0.999 | locus YAL021C, strain ccr4, stronger effect = lower value 0.987 | locus YAL026C, strain drs2, stronger effect = lower value 1.01 | locus YAL030W, strain snc1, stronger effect = lower value 1 | locus YAL040C, strain CLN3, stronger effect = lower value 0.99 | locus YBL061C, strain skt5, stronger effect = lower value 1.01 | locus YBR009C, strain hhf1, stronger effect = lower value 1.01 | locus YBR021W, strain FUR4, stronger effect = lower value 1.12 | locus YBR023C, strain chs3, stronger effect = lower value 1.01 | locus YBR171W, strain sec66, stronger effect = lower value 1.01 | locus YBR229C, strain ROT2, stronger effect = lower value 1.01 | locus YBR231C, strain swc5, stronger effect = lower value 1.02 | locus YBR279W, strain paf1, stronger effect = lower value 0.999 | locus YCL011C, strain gbp2, stronger effect = lower value 1.02 | locus YCL016C, strain dcc1, stronger effect = lower value 1 | locus YCL029C, strain bik1, stronger effect = lower value 0.985 | locus YCL061C, strain MRC1 (second series), stronger effect = lower value 1 | locus YCL061C, strain MRC1, stronger effect = lower value 1 | locus YCL069W, strain vba3, stronger effect = lower value 0.996 | locus YCR088W, strain abp1, stronger effect = lower value 1 | locus YDL005C, strain med2, stronger effect = lower value 1 | locus YDL035C, strain GPR1, stronger effect = lower value 0.976 | locus YDL040C, strain nat1, stronger effect = lower value 0.988 | locus YDL074C, strain BRE1, stronger effect = lower value 0.999 | locus YDL101C, strain DUN1, stronger effect = lower value 0.998 | locus YDL134C, strain PPH21, stronger effect = lower value 0.997 | locus YDL185W, strain tfp1, stronger effect = lower value 0.962 | locus YDL192W, strain arf1, stronger effect = lower value 0.974 | locus YDR001C, strain nth1, stronger effect = lower value 0.993 | locus YDR069C, strain doa4, stronger effect = lower value 1.02 | locus YDR101C, strain arx1, stronger effect = lower value 0.986 | locus YDR137W, strain rgp1, stronger effect = lower value 0.999 | locus YDR150W, strain NUM1, stronger effect = lower value 0.972 and 1 | locus YDR159W, strain sac3, stronger effect = lower value 1.02 | locus YDR162C, strain NBP2, stronger effect = lower value 1.01 | locus YDR195W, strain ref2 0.977 | locus YDR297W, strain sur2, stronger effect = lower value 1.02 | locus YDR318W, strain mcm21, stronger effect = lower value 0.984 | locus YDR334W, strain swr1, stronger effect = lower value 1.01 | locus YDR335W, strain msn5, stronger effect = lower value 1 | locus YDR363W, strain ESC2, stronger effect = lower value 1.01 | locus YDR388W, stronger effect = lower value 0.993 | locus YDR392W, strain spt3, stronger effect = lower value 1.02 | locus YDR502C, strain sam2, stronger effect = lower value 0.988 | locus YEL003W, strain gim4, stronger effect = lower value 1.02 | locus YEL037C, strain rad23, stronger effect = lower value 1 | locus YEL061C, strain CIN8 (second series), stronger effect = lower value 1 | locus YEL061C, strain CIN8, stronger effect = lower value 0.994 | locus YER002W, strain NOP16, stronger effect = lower value 1.01 | locus YER015W, strain faa2, stronger effect = lower value 1 | locus YER016W, strain bim1, stronger effect = lower value 1.01 | locus YER110C, stronger effect = lower value 0.963 | locus YER111C, strain swi4, stronger effect = lower value 1.01 | locus YER155C, strain BEM2 (second series), stronger effect = lower value 1.03 | locus YER155C, strain BEM2, stronger effect = lower value 0.99 | locus YER167W, strain BCK2, stronger effect = lower value 0.988 | locus YFR010W, strain ubp6, stronger effect = lower value 1.01 | locus YGL078C, strain dbp3, stronger effect = lower value 0.979 | locus YGL086W, strain mad1, stronger effect = lower value 0.982 | locus YGL167C, strain pmr1, stronger effect = lower value 1.01 | locus YGL173C, strain kem1, stronger effect = lower value 1.02 | locus YGL227W, strain vid30, stronger effect = lower value 1 | locus YGL240W, strain doc1, stronger effect = lower value 1.04 | locus YGL248W, strain PDE1, stronger effect = lower value 1 | locus YGL253W, strain hxk2, stronger effect = lower value 1.01 | locus YGR078C, strain PAC10, stronger effect = lower value 0.986 | locus YGR135W, strain pre9, stronger effect = lower value 0.997 | locus YGR229C, strain SMI1, stronger effect = lower value 0.992 and 1 | locus YGR252W, strain gcn5, stronger effect = lower value 0.977 | locus YHR013C, strain ard1, stronger effect = lower value 0.997 | locus YHR027C, strain rpn1, stronger effect = lower value 0.997 | locus YHR030C, strain SLT2, stronger effect = lower value 0.983 and 0.976 | locus YHR079C, strain IRE1 (second series), stronger effect = lower value 0.996 | locus YHR079C, strain IRE1, stronger effect = lower value 0.976 | locus YHR094C, strain hxt1, stronger effect = lower value 0.978 | locus YHR129C, strain ARP1, stronger effect = lower value 0.986 | locus YHR142W, strain chs7, stronger effect = lower value 1.02 | locus YHR200W, strain rpn10, stronger effect = lower value 0.973 | locus YIL066C, strain RNR3, stronger effect = lower value 0.981 | locus YIL073C, strain SPO22, stronger effect = lower value 0.934 | locus YIL125W, strain kgd1, stronger effect = lower value 0.984 | locus YIR030C, strain dcg1, stronger effect = lower value 0.986 | locus YJL092W, strain hpr5, stronger effect = lower value 1 | locus YJL095W, strain BCK1 (second series), stronger effect = lower value 1.01 | locus YJL095W, strain BCK1, stronger effect = lower value 1 and 1.01 | locus YJL115W, strain asf1, stronger effect = lower value 0.997 | locus YJL129C, strain trk1, stronger effect = lower value 1.01 | locus YJL134W, strain LCB3, stronger effect = lower value 0.991 | locus YJL154C, strain vps35, stronger effect = lower value 0.996 | locus YJL164C, strain tpk1, stronger effect = lower value 0.993 | locus YJL166W, strain qcr8, stronger effect = lower value 1.02 | locus YJL168C, strain set2, stronger effect = lower value 0.99 | locus YJL187C, strain SWE1 (second series), stronger effect = lower value 0.982 | locus YJL187C, strain SWE1, stronger effect = lower value 1.01 | locus YJR043C, strain POL32, stronger effect = lower value 0.98 | locus YJR066W, strain TOR1, stronger effect = lower value 0.935
